# Data: ChEMBL document CHEMBL3988442, “University of Dundee, Small-Polar-MMV Screening Library” (2021)
# In all, about 48,000 compounds went through this assay and about 13,000 (27%) showed an effect of 50% or more. This is one part of the list.
# Test system: Wolbachia pipientis
# Experiment: Anti-Wolbachia Cell-Based Screen
# Type: functional
# Set-up: scale not given: in the data most compounds retested in dose-response had high values
# Conditions: 5 µM
row,SMILES,Percent Effect
1,O=C(Cn1ccc(=O)cc1)N1C[C@H]2CC[C@@H]1CN(c1ncccn1)C2,-6.945%
2,CCOc1ncnc2c1CCN(C(=O)NCc1cccnc1)CC2.O=C(O)C(F)(F)F,0.188%
3,COc1cccc2c1CCC2NC(=O)NCc1csc(N(C)C)n1 (stereo not drawn),7.815%
4,O=C(Nc1cnccn1)[C@H]1C[C@H]2OCC[C@H]2N(c2ncc(F)cn2)C1,2.565%
5,O=C(Nc1cccn(Cc2ccccc2)c1=O)c1ccncc1F,-8.682%
6,CCc1nc(C)sc1CN1CC[C@@](O)(CCOC)[C@H](C)C1,97.23%
7,CC1=N[C@@]2(CC[C@@H]3CN(Cc4ccccc4)C[C@@H]32)C(=O)N1CC1CC1.O=C(O)C(F)(F)F,87%
8,COc1ccccc1N1CCCC(Nc2ncccn2)C1=O (stereo not drawn),-13.39%
9,CCCC(=O)N1CCCCC1c1nc(N(C)C)ncc1-c1cc(C)no1 (stereo not drawn),132.6%
10,O=C(O)C(F)(F)F.OCCOCc1ncn2c1CN(Cc1cccs1)CCC2,0.3209%
11,O=C(NCCNc1cnccn1)N1CCN(c2nccs2)CC1,115.8%
12,O=C([C@H]1C[C@H]2[C@H](CCN2Cc2cccs2)O1)N1CCOCC1,91.43%
13,CCc1noc(C)c1C(=O)N1CCCC1c1c(C)nn(C)c1OC (stereo not drawn),-9.828%
14,Cc1nnc2n1CCN(Cc1csc(-c3ccc(F)cc3)n1)C2,-7.701%
15,CCCc1nccn1-c1cccc(CN2CCCC2)c1,-15.07%
16,CC(Oc1ccc(S(C)(=O)=O)cc1)C(=O)NC(N)=O (stereo not drawn),-0.9866%
17,CN(C(=O)Nc1cccc(C#N)c1)C1CCN(c2ccccn2)CC1,-13.99%
18,CCOC1CCCN(C(=O)c2cnc3c(cnn3C3CCCC3)c2)C1 (stereo not drawn),-8.504%
19,Cc1c(Cl)cccc1NC(=O)CN(Cc1cccnc1)C(C)C,-4.468%
20,CCc1nc(Cn2cncc(Br)c2=O)no1,3.979%
21,CC(C)c1nc(N2CC[C@@H](N(C)CCc3ccccn3)[C@H](O)C2)no1,-7.34%
22,Cc1c[nH]c(C2CN(Cc3ccccc3C(=O)O)CCO2)n1 (stereo not drawn),102.8%
23,Cn1ccc(CS(=O)(=O)Cc2ccccc2)cc1=O,-1.625%
24,Cc1nc(-c2noc3ccc(C(=O)NCCN4CCOCC4)cc23)co1,-13.78%
25,CCCS(=O)(=O)NC(C)c1cccc(-n2cccn2)c1 (stereo not drawn),-8.996%

row,SMILES,Percent Effect
1,CS(=O)(=O)N1CCC(N2CCCC2c2ccccn2)CC1 (stereo not drawn),-15.97%
2,CCNc1ncc(C(=O)NC2CCOCC2)cn1,-0.8414%
3,Cc1nc(C)c(C)c(N2CCC3(CCOC3)C2)n1 (stereo not drawn),0.7248%
4,O=c1cc(N2CCc3ccccc3C2)cnn1CCC1CCOC1 (stereo not drawn),5.025%
5,O=C1N[C@@H]2CCN(C(=O)C3CCCC3)[C@@H]2C(=O)N1c1ccc(F)cc1,-1.999%
6,Cn1cc(-c2noc(C3(C)CCOCC3)n2)cn1,-4.622%
7,Cc1nc(CN(C)c2nc3c(cnn3C(C)(C)C)c(=O)[nH]2)cs1,2.09%
8,Cc1ccsc1CN(Cc1ncccc1C(=O)O)C1CC1,-1.02%
9,c1cncc(OCC2CN(Cc3ccco3)Cc3nccn3C2)c1 (stereo not drawn),-2.745%
10,Cc1noc(C)c1CN1CC2(CCN(C(=O)c3c[nH]cn3)C2)CC1=O (stereo not drawn),-8.686%
11,CCc1nc(C2CCCN(C(=O)NCCOC)C2)no1 (stereo not drawn),110.5%
12,Cc1nc(CCCNC(=O)Nc2ccc(F)cc2F)n[nH]1,105.4%
13,COc1cccc(-c2cnnc(N(C)CCC3CCCCO3)n2)c1 (stereo not drawn),-7.888%
14,COc1ccccc1CN1CCCC(Cc2nccnc2N)C1 (stereo not drawn),104.1%
15,COC[C@@H]1CC[C@H]2[C@H](CCN2S(=O)(=O)c2cccc(C)c2)O1,4.659%
16,O=C(c1ncc[nH]1)N1CCC(n2cc(-c3ccccn3)nn2)CC1,-4.702%
17,O=C(Cc1cccs1)N1Cc2nc(COCC3CC3)oc2C1,106.2%
18,Cc1ccc(C(=O)N2CCN(CCCSCC#N)CC2)cc1F,105.3%
19,CC(=O)N1CC[C@H]2[C@H](C[C@@H](CN3CCCC3)N2c2nccs2)C1.O=C(O)C(F)(F)F.O=C(O)C(F)(F)F,95.98%
20,O=C(NCCc1cccs1)[C@H]1CO[C@H]2CCN(CC3CC3)C[C@H]2C1.O=C(O)C(F)(F)F,100.3%
21,CC(C)=CCN1CCN(S(=O)(=O)c2cn(C)cn2)[C@H]2CS(=O)(=O)C[C@H]21,-6.169%
22,Fc1ccc2nc([C@H]3CCNC3)[nH]c2c1,-0.4881%
23,Cc1noc(CN(Cc2ccc3c(c2)OCO3)Cc2ccc(C)o2)n1,1.784%
24,CCCn1cc(C(=O)N2CCCC2(C)c2nc(C)cc(N)n2)cn1 (stereo not drawn),145.7%
25,O=C(C1CCCC1)N1CCN(Cc2nc(-c3ccco3)no2)CC1,3.823%

row,SMILES,Percent Effect
1,COc1ccc(F)cc1-n1cnc(CCNC(C)=O)c1,-9.257%
2,O=C(O)C(F)(F)F.OCCOCc1n[nH]c2c1CN(Cc1ccco1)C2,3.715%
3,CCNC(=O)C1CCCN(c2ccc3ccc(F)cc3n2)C1 (stereo not drawn),95.98%
4,Cc1cnn(CCNCC(O)COc2ccc(Cl)cc2)c1 (stereo not drawn),-10.6%
5,Cc1ccc(CN2CCC3(CCCC(=O)N3)CC2)s1.O=C(O)C(F)(F)F,-45.29%
6,CCC1CN(CCC(=O)N(C)C)CCN1CCOC (stereo not drawn),-4.079%
7,CC1CN(C(=O)NCc2cccc(C#N)c2)CCN1CC(F)(F)F (stereo not drawn),-8.516%
8,CC(C(=O)N1CCN(CCOc2ccccc2)CC1)n1cc(Cl)cn1 (stereo not drawn),9.787%
9,CN(C)c1cc(CNC(=O)c2cc(Cl)ccn2)ccn1,157.2%
10,O=C(O)C(F)(F)F.O=C([C@H]1C[C@@H]2[C@@H](C1)OCCN2CC1CC1)N1CCCC1,-8.225%
11,Cc1nn(C)c(Oc2ccc(Cl)cc2)c1CN1CC[C@H](CO)[C@@H](O)C1,-1.259%
12,O=C(NCCc1cccs1)N1CCCC1CCCO (stereo not drawn),-4.53%
13,Cc1nc(C)n(C2CCCN(C(=O)c3cccc4[nH]ncc34)C2)n1 (stereo not drawn),0.6187%
14,CC(C)C(C(=O)NCc1ccccc1-n1cccn1)N(C)C (stereo not drawn),-20.85%
15,FC(F)(F)Cn1ccnc1CN1CCOC(Cn2cccn2)C1 (stereo not drawn),-0.9498%
16,CC(C)CNC(=O)CN1C=Nc2ccccc2S1(=O)=O,-1.925%
17,O=C(O)CCc1cc2n(n1)CCN(Cc1cnc(N3CCCC3)nc1)C2,-15.82%
18,CN(Cc1ccccn1)C(C(=O)O)c1ccc2c(c1)OCO2 (stereo not drawn),99.57%
19,Cn1c(=O)[nH]c2cc(C(=O)OCC(F)F)ccc21,-3.927%
20,COc1ccccc1OCCCc1cncc(C(N)=O)c1,-13.5%
21,OCCN1CCC(CNCc2ccc(N3CCCCC3)cc2)CC1,-10.73%
22,CCn1ncc(CNC(=O)c2cn(CCC3CCCCN3)nn2)c1C (stereo not drawn),3.216%
23,CCS(=O)(=O)N1CCCC(c2nccn2Cc2ccccn2)C1 (stereo not drawn),-4.348%
24,CC(C)n1c(=O)c2ccccc2n(CCN2CCCCC2)c1=O,58.61%
25,Cn1c(C(=O)NS(C)(=O)=O)ccc1-c1ccccc1,-9.851%

row,SMILES,Percent Effect
1,COc1ccc(F)cc1C(C)NC(=O)c1nnc(C)s1 (stereo not drawn),1.178%
2,Cc1[nH]nc2ncc(C(=O)N3CCN(C(C)(C)C)CC3)cc12,13.12%
3,O=C(NCc1ccc(-n2cncn2)nc1)c1cnccn1,91.78%
4,COc1ccc(N2CCC(NC(=O)c3sccc3C)CC2)cc1,79.74%
5,O=C(OCCF)c1cccc(C(=O)N2CCCC2)n1,7.504%
6,COc1ccccc1-c1cc(NC(=O)CCC2CCCO2)[nH]n1 (stereo not drawn),4.714%
7,O=C(CCC1CCCO1)NCc1ccnc(-n2cccn2)c1 (stereo not drawn),-9.533%
8,CCNc1cc2c(nn1)CCN(C(=O)c1cccc3c1OCO3)C2,107.3%
9,Cc1nc(-c2c(C)noc2C)cc(C2CCN(CC(=O)N(C)C)CC2)n1,77.89%
10,CS(=O)(=O)N1CCOCC2(CCN(Cc3ccoc3)CC2)C1.O=C(O)C(F)(F)F,115.7%
11,NC(=O)CSc1ccccc1NCc1nc(C2CC2)no1,-3.279%
12,CN(C)C(=O)CCCn1ccc(NCc2ccc(C#N)cc2)n1,-12.19%
13,COc1cccc(CC(=O)N2CCCN(c3ccnc(C)c3)CC2)c1,-23.77%
14,COCCN(C(=O)c1ccsc1)c1ccc(C#N)cc1,-12.97%
15,Oc1nnc(-c2ccccc2)c2sc(N3CCCCC3)nc12,-2.363%
16,CN(C)CCOC1CC2(CCN(c3cnccn3)CC2)c2ccccc21.O=C(O)C(F)(F)F (stereo not drawn),-0.2574%
17,CC(=O)N1CC2(CCCCN2Cc2ccc(Cl)cc2)Cc2ccccc21 (stereo not drawn),100.4%
18,COc1ccc(-c2cc(C(=O)Nc3nc[nH]n3)[nH]n2)cc1,117.7%
19,CCCc1nccn1-c1ccc(C(C)O)cc1 (stereo not drawn),-9.636%
20,c1ccc2sc(N3CCN(c4ncnc5c4CCC5)CC3)nc2c1,-7.695%
21,CN(CC(=O)Nc1cc(-n2nnnc2C2CC2)ccc1F)C1CCC1,-0.6608%
22,Cc1nn(CC(C)C)c(N(C)C)c1CNCc1cc2ccccc2[nH]1,5.6%
23,COc1ccc(OCCCN2CCOC(Cn3cccn3)C2)cc1 (stereo not drawn),1.876%
